D3 antag: qHTS of D3 Dopamine Receptor Antagonist: qHTS; D(3) dopamine receptor (Homo sapiens), P35462; D3R cells, DiscoveRx beta-arrestin luminescence, antagonist mode; active compounds read low; max response, negative = inhibition, %; 360,000 compounds, 2.5% hits; AID 652054, 2013; in the data active = max response below about -50%; inconclusive = no clear call, values can overlap the other calls
Target sequence (P35462 whole entry, looked up): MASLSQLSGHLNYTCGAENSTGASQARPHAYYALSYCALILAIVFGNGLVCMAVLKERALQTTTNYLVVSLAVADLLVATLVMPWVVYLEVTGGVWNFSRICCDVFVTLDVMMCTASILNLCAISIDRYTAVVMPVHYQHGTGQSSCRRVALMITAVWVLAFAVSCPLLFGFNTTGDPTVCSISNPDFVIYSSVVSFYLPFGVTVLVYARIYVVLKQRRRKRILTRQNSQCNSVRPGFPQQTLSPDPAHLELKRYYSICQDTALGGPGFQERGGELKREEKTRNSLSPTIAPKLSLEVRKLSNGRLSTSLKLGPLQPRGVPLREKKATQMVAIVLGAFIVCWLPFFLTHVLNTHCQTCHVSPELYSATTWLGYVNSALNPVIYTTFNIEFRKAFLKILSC
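Cells expressing the human receptor were seeded at 1500 cells/well, incubated overnight at 37 degrees C in 5% CO2, then exposed to library compounds with dopamine controls for 90 minutes at 37 degrees C before luminescent detection.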
DRD3 agonist: qHTS of D3 Dopamine Receptor Agonist: qHTS. D(3) dopamine receptor (Homo sapiens), P35462. D3R DiscoveRx beta-arrestin cells, luminescence, 90 min. max activation, %. 410,000 compounds, 0.58% hits. AID 652048, 2013; in the data active = max activation above about 30%
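Agonist mode: compounds and dopamine controls were applied to plated cells for 90 min at 37 degrees C after an overnight attachment at 1500 cells/well. Luminescent read-out followed 30 - 60 minutes at room temperature with DiscoveRx detection reagent.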
GRP78 ERSR act: qHTS for Inducers of the Endoplasmic Reticulum Stress Response (ERSR) in Human Glioma: qHTS | U87-MG GRP78 promoter luciferase reporter, 16 h | Potency, µM, usual class: activators | 420,000 compounds, 0.02% hits | AID 602332, 2012; also: series mostly up to about 76 µM; nearly all actives have a fitted effect of over 35% in size
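ERSR induction read as luciferase luminescence (Bright-Glo, 10 min at room temperature) in stably transfected human U87-MG glioma cells exposed to compounds for 16 h, using GRP78 as sensor.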
Nrf2 activator: qHTS of Nrf2 Activators. AREc32 ARE-luciferase reporter (MCF7-derived line), luminescence, 24 h. Potency, µM (highest dose often 46.1 µM), usual class: activators. 410,000 compounds, 0.31% hits. AID 624171, 2012; also: nearly all actives have a fitted effect of over 65% in size
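Steps: seed AREc32_Fluc cells (1000/well, 5% FBS OPTI-MEM); incubate overnight at 37 deg C; add 23 nL compound; incubate 24 hr; add Steady-Glo; hold 30 min RT; read luminescence.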
Large screens that a line does not name were inactive. Sampled rows, rich in hits. Any-hit rate of the full collection: about 3%. Unless noted, calls follow the shape of the dose curve; as a rule, active = well fitted curve in the direction sought with a large enough effect; inconclusive = small, poorly fitted or top-dose-only effect, or another doubt; inactive = no such curve, though single readings can be large; an effect the other way counts as inactive or inconclusive.

CCC[C@@H](CN1CCC[C@H]1CN1C(N)=NC[C@@H]1Cc1ccccc1)N1C[C@@H](Cc2ccccc2)N(CCc2ccc(Cl)c(Cl)c2)C1=N	D3 antag -87
CSc1cccc(CN2CCN(Cc3ccccc3)C(CCO)C2)c1 (configuration not stated)	D3 antag -54
Cc1cc(C)nc(SCC(=O)N2CCOCC2)n1	D3 antag -54
CN(C)c1ccc(/C=C2\C=Cc3ccccc32)cc1Cl	none (no result: D3 antag, DRD3 agonist, Nrf2 activator)
CN(Cc1cc(Br)cc(Br)c1N)C1CCCCC1	none (no result: D3 antag, Nrf2 activator)
O=C1C(Cc2ccccc2)Nc2ncnc(N3CCCCC3)c2N1Cc1ccc(Br)cc1 (configuration not stated)	D3 antag -99
CCN1CC2([N+](=O)[O-])C=CC(=O)C([N+](=O)[O-])(C1)C2CC(=O)c1ccccc1 (configuration not stated)	D3 antag -68
CCN(c1ccccc1)S(=O)(=O)c1cccc(C(=O)NCC(c2cccs2)N2CCOCC2)c1 (configuration not stated)	none
CCN1CCN(c2cc(C)c3cc(NC(=S)NCCCN4CCc5ccccc5C4)ccc3n2)CC1	D3 antag -87
Cc1ccc(-c2noc(C3CCCN(C(=O)c4c(F)cccc4F)C3)n2)cc1 (configuration not stated)	D3 antag -70.1
COCC(=O)Nc1cc(C(=O)N2CCC(c3ccccc3)CC2)cc2nc(-c3ccccc3)n(C)c12	none (no result: D3 antag, DRD3 agonist, Nrf2 activator)
CCN1CCCC1CN(Cc1cc2ccc(C)cc2[nH]c1=O)C(=S)Nc1ccccc1OC (configuration not stated)	D3 antag inconclusive
NC(=O)c1cc[n+](CC2=C(C(=O)[O-])N3C(=O)[C@@H](NC(=O)Cc4cccs4)[C@H]3SC2)cc1	none (no result: D3 antag, GRP78 ERSR act, Nrf2 activator)
Cc1ccc2oc(=O)c(/C=C(\O)c3ccccc3)nc2c1	GRP78 ERSR act inconclusive, Nrf2 activator 14.1µM
CCOc1ccc(S(=O)(=O)Nc2cc(C)ccn2)c2ccccc12	DRD3 agonist 31.8
CO[C@@H]1[C@@H](O[C@@H]2O[C@H](C)[C@@H](O[C@H]3C[C@@](C)(O)[C@@H](OC(=O)CC(C)C)[C@H](C)O3)[C@H](N(C)C)[C@H]2O)[C@@H](CC=O)C[C@@H](C)[C@@H](O)/C=C/C=C/C[C@@H](C)OC(=O)C[C@H]1O	none (no result: D3 antag, GRP78 ERSR act, Nrf2 activator)
COc1ccc(-c2csc3nc(C)nc(N4CCN(C(C)=O)CC4)c23)cc1OC	none
CCOC(=O)C1(CCOc2ccccc2)CCN(Cc2ccc(F)c(OC)c2)CC1	none
N#Cc1nc(-c2ccc(OCc3ccccc3)cc2)oc1N1CCOCC1	DRD3 agonist 31.2
Cc1cc(C)cc(Nc2nc3ccccc3nc2-n2nc(C)cc2C)c1	none (no result: D3 antag)
COc1ccccc1-n1c(=S)[nH]c2c(sc(=S)n2-c2ccccc2C)c1=O	D3 antag -78, DRD3 agonist 56
COCCCNCCOCCSc1ccc(Cl)cc1	D3 antag -68
CCOc1cc(NS(=O)(=O)c2ccccc2)c(OCC)cc1NC(=O)c1ccco1	D3 antag -51
COCCCn1c(=N)c(S(=O)(=O)c2ccccc2)cc2c(=O)n3cccc(C)c3nc21	none (no result: D3 antag)
CC(=O)Nc1ccc(NC(=O)c2csc([C@@H]3O[C@H](CO)[C@H](O)[C@H](O)[C@H]3O)n2)cc1	none
CCCCN1CC2([N+](=O)[O-])C=CC(=O)C([N+](=O)[O-])(C1)C2CC(=O)c1ccccc1 (configuration not stated)	none
COc1ccc(NS(=O)(=O)c2ccc3oc(Nc4ccc5c(c4)OCCO5)nc3c2)cc1	D3 antag -56
CCOc1cccc(-c2nnc3sc(COc4ccc(C)cc4)nn23)c1	none
COC(=O)c1ccc(Cn2c(=O)cc(C)c3c(C)nn(C)c32)cc1	DRD3 agonist 37 (no result: D3 antag)
O=C(Nc1ccc(Cl)cc1)Nc1ccc(Cl)c(C(F)(F)F)c1	none (no result: D3 antag, Nrf2 activator)
COc1cc2c(cc1OC)C(COc1cc(C)cc(C)c1)N(C(=O)C(C)(C)C)CC2 (configuration not stated)	none (no result: D3 antag)
CC12CCC(/C(=N/O)C1=O)C2(C)C (configuration not stated)	none (no result: D3 antag, DRD3 agonist, Nrf2 activator)
CC1(C(=O)Nc2ccc3c(c2)OCCO3)CCN1C(=O)C1(c2ccc(Cl)cc2)CCC1 (configuration not stated)	DRD3 agonist 73
O=C(Nc1nc2ccccc2s1)c1ccc([N+](=O)[O-])o1	Nrf2 activator 3.5µM
O=C(Cn1nc2ccccc2n1)N1CCOc2ccc(CN3CCc4sccc4C3)cc2C1	none (no result: D3 antag, DRD3 agonist, Nrf2 activator)
N/C(=N\OC(=O)c1ccco1)c1cccc(Br)c1	Nrf2 activator 4.5µM
CC[N+](C)(C)c1ccc(/C=C/c2ccnc3ccccc23)cc1	none (no result: D3 antag, DRD3 agonist, Nrf2 activator)
CCc1nnc(NC(=O)c2ccc(S(=O)(=O)N(C)c3ccccc3)cc2)o1	none
Cc1cccc(CNC(=O)c2c3n(c(C)cc2=O)-c2ccccc2SC(c2ccsc2)C3)n1 (configuration not stated)	none (no result: D3 antag, DRD3 agonist, Nrf2 activator)
CCOC(=O)c1ccc(NC(=O)CN2CCc3ccccc3C2)cc1	D3 antag -62
CCCCCCCCCC[n+]1ccc(/C=C/c2c[nH]c3ccccc23)cc1	none (no result: D3 antag, DRD3 agonist, Nrf2 activator)
COc1ccc(N(C)S(=O)(=O)c2cccc3cccnc23)c(OC)c1	DRD3 agonist 31
O=C(CN1CCOCC1)Nc1nc2ccc([N+](=O)[O-])cc2s1	D3 antag -85
CCC(C)NC(=O)CCSc1nc(-c2ccc(OC)cc2)cc(C(F)(F)F)n1 (configuration not stated)	none (no result: D3 antag)
CCOC(=O)C1(CCOc2ccccc2)CCN(Cc2ccc(O)c(Cl)c2)CC1	D3 antag -68.8
COc1cc(OC)c(C(=O)C=Cc2ccc(OC)c(OC)c2)c(OC)c1	D3 antag inconclusive, Nrf2 activator 11µM
O=C(/C=C/c1ccccc1)/C=C/c1ccccc1	D3 antag -58, Nrf2 activator inconclusive
OC(c1cccnc1)c1ccc2c(c1)CN(Cc1ccc(-c3ccccc3Cl)o1)CCO2 (configuration not stated)	none (no result: D3 antag, DRD3 agonist, Nrf2 activator)
O=C(COc1ccccc1Cl)N1CCc2ccccc21	none
COc1ccc(CN2CCC(C(=O)NC(c3ccc4c(c3)OCO4)c3ccccn3)CC2)cc1 (configuration not stated)	none
NNC(=O)CN1C(c2ccc(Br)cc2)=Nc2ccc(Br)cc2C1c1ccccc1 (configuration not stated)	D3 antag -55
CC(C)N1CCN(CC2COc3ccccc3O2)CC1 (configuration not stated)	D3 antag -50
CCOC(=O)c1cc(S(=O)(=O)NCc2ccc(Cl)cc2)[nH]n1	none (no result: D3 antag)
Clc1ccc2nc(-c3ccccn3)c(Nc3ccc4c(c3)OCO4)n2c1	D3 antag -59.7
CCN(CC)CCn1c(NCc2ccc(OC)cc2)nc2ccccc21	D3 antag -67
CCN(CC)c1ccc(/C=C/c2ccccn2)cc1	none (no result: D3 antag, DRD3 agonist, Nrf2 activator)
Cc1ccc(NC2=CC(=O)C(=O)c3ccccc32)cc1	D3 antag inconclusive
CCOC(=O)C1CCCCN1Cc1cc(OC)ccc1OC (configuration not stated)	none
COc1cc(/C=C/C(=O)c2ccc([N+](=O)[O-])o2)ccc1O	D3 antag -98, Nrf2 activator inconclusive
CC12C=C(/C=C/c3ccc(Br)cc3)C(C)(C1)C(c1ccc(Br)cc1)CC2=O (configuration not stated)	none (no result: D3 antag, DRD3 agonist, Nrf2 activator)
On1ccccc1=S	D3 antag -139.6

Screens deposited in PubChem by National Center for Advancing Translational Sciences (NCATS).
